Data taken from PubChem BioAssay (NCATS).
Inconclusive results are not listed. Some structures have more than one record in an assay (separate samples or runs), and their calls can disagree. A number with no mark means an inactive call. The source made the active and inactive calls. Calls come from the whole dose curve; as a rule, active = well fitted inhibition curve with a large enough effect; inconclusive = small, poorly fitted or top-dose-only effect; inactive = flat fitted curve, though single readings scatter.

Key:
Assay in all cases: Cytotoxic Profiling of Annotated Libraries Using Quantitative High-Throughput Screening (AID 1296008); note: nearly all actives have a fitted effect of over 60% in size
Conditions in all cases: Five cell lines viability, CellTiter-Glo ATP luminescence, 48-72 h; max response: hits give low values
[1] = tested on: HEK293
Procedure, shortened: (§1)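 Cytotoxicity was measured as CellTiter-Glo ATP luminescence, read after 10 min at room temperature. Compound treatment of the cells lasted 48 or 72 hr at 37 degrees Celsius in a qHTS format.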

[2] = tested on: HaCat
Procedure, shortened: as §1

[3] = tested on: KB-3-1
Procedure, shortened: as §1

[4] = tested on: NIH3T3
Procedure, shortened: as §1
% is set by controls: 0 for no effect and ±100 for the full control effect; potency is the fitted concentration of half-maximal effect.

## Cn1nnc(-c2ccc(-c3ccc(N4C[C@H](COP(=O)(O)O)OC4=O)cc3F)cn2)n1
[1]
  Potency: 0.58 µM (active)
[2]
  max response: 0.171%
[3]
  max response: -33%

## C=C1[C@@H]2CC[C@@H]3[C@@](CCC4C(C(=O)O)(C(=O)O)C[C@@H](O[C@@H]5O[C@H](CO)[C@@H](O)[C@H](O)[C@H]5OC(=O)CC(C)C)C[C@]43C)(C2)[C@H]1O (some centres not stated)
[1]
  max response: -0.701%
[2]
  max response: 2.26%
[3]
  outcome: inactive

## COc1ncc(Nc2ncc([C@@H](C)N3CCN(S(C)(=O)=O)CC3)cc2-c2nc(C)nc(N)n2)cc1F
[1]
  Potency: 0.259 µM (active)
[2]
  Potency: 0.058 µM (active)
[3]
  Potency: 9.2 µM (active)

## COc1cc2ncnc(Nc3cccc(O)c3)c2cc1OC
[1]
  max response: -2.36%
[2]
  Potency: 4.61 µM (active)
[3]
  outcome: inactive

## O=C(CC(c1ccccc1)c1ccccc1)N1CCN(C(c2ccccc2)c2ccccc2)CC1
[1]
  Potency: 20.6 µM (active)
[2]
  max response: -29%
[3]
  Potency: 18.4 µM (active)

## COC(=O)CCSCc1ccc(-c2onc(C)c2NC(=O)OC(C)c2ccccc2Cl)cc1 (configuration not stated)
[1]
  max response: -7.48%
[2]
  max response: -24.6%
[3]
  outcome: inactive

## CC[C@]1(O)CC2CN(CCc3c([nH]c4ccccc34)[C@@](C(=O)OC)(c3cc4c(cc3OC)N(C=O)[C@H]3[C@@](O)(C(=O)OC)[C@H](OC(C)=O)[C@]5(CC)C=CCN6CC[C@]43[C@@H]65)C2)C1 (some centres not stated)
[1]
  Potency: 0.0321 µM (active)
[2]
  max response: 3.94%
[3]
  Potency: 0.0081 µM (active)

## CCCCNc1ccc(-c2ccc(CN3CCOCC3)cn2)c(NC2CCC(O)CC2)c1 (configuration not stated)
[1]
  max response: -7.2%
[2]
  max response: -2.49%
[3]
  max response: -18.8%

## C=C1C(=O)OC2CC(C)=C(C(C)CCCO)C(O)C12 (configuration not stated)
[1]
  max response: -3.2%
[2]
  max response: -11.4%
[3]
  outcome: inactive

## CCOc1cc(C)c(Cl)cc1S(=O)(=O)n1cnc2ccccc21
[1]
  max response: -19.4%
[2]
  max response: -29.2%
[3]
  outcome: inactive

## O=C1CCC(c2ccccc2)(C2CCN(Cc3ccc(I)cc3)CC2)C(=O)N1 (configuration not stated)
[1]
  Potency: 18.4 µM (active)
[2]
  max response: -3.49%
[3]
  max response: -7.17%

## N#CC(c1ccnc(OCc2ccc(CN3CCOCC3)cc2)n1)c1nc2ccccc2s1 (configuration not stated)
[1]
  Potency: 5.17 µM (active)
[2]
  max response: 0.847%
[3]
  max response: -18.3%

## CS(=O)(=O)NCC1CCC(Nc2nc3c(s2)CCSc2ccccc2-3)CC1 (configuration not stated)
[1]
  Potency: 14.6 µM (active)
[2]
  outcome: inactive
[3]
  max response: -22.2%

## CN(C)C/C=C/C(=O)Nc1cc2c(Nc3ccc(F)c(Cl)c3)ncnc2cc1OC1CCOC1 (configuration not stated)
[1]
  Potency: 5.8 µM (active)
[2]
  Potency: 0.517 µM (active)
[3]
  Potency: 5.17 µM (active)

## CNC(=O)c1cc(Oc2ccc3nc(N[C@@H]4CCCC[C@H]4O)sc3c2)ccn1
[1]
  Potency: 16.4 µM (active)
[2]
  outcome: inactive
[3]
  max response: -18.3%

## Cc1nc(NC(=O)N2CCCC2C(N)=O)sc1-c1csc(C(C)(C)C)n1 (configuration not stated)
[1]
  max response: -25.9%
[2]
  Potency: 5.17 µM (active)
[3]
  outcome: inactive

## O=C1NC(=O)C(c2cn(-c3ccccc3)nc2-c2ccc(F)cc2)N1 (configuration not stated)
[1]
  max response: -6.53%
[2]
  Potency: 16.4 µM (active)
[3]
  outcome: inactive

## Cc1cc(N(C)C)ccc1-c1nc2ccc(-c3nc4ccc(N5CCN(C)CC5)cc4[nH]3)cc2[nH]1
[1]
  Potency: 8.2 µM (active)
[2]
  max response: -16.4%
[3]
  Potency: 23.1 µM (active)

## COc1ccc(-c2cnc(-c3cccc4c3-c3ccccc3C4=O)o2)cc1
[1]
  Potency: 0.112 µM (active)
[2]
  max response: -2.01%
[3]
  Potency: 0.0709 µM (active)

## O=C1C=CC2OC(c3ccccc3)C(O)C2O1 (configuration not stated)
[1]
  Potency: 23.1 µM (active)
[2]
  outcome: inactive
[3]
  max response: -14.2%

## C=C(C)C(=O)O[C@H]1CC2=CC(C/C(C)=C\[C@H]3OC(=O)C(=C)[C@H]13)OC2=O (some centres not stated)
[1]
  Potency: 4.53 µM (active)
[2]
  Potency: 12.8 µM (active)
[3]
  max response: -20.7%

## CC(C)CCC(=O)CC1c2ccccc2C(=O)N1c1ccc2ccc(Cl)nc2n1 (configuration not stated)
[1]
  Potency: 16.4 µM (active)
[2]
  max response: 3.26%
[3]
  max response: 2.42%

## C[C@@H]1C[C@@H]2O[C@H]2/C=C\C=C\C(=O)Cc2c(Cl)c(O)cc(O)c2C(=O)O1
[1]
  Potency: 0.286 µM (active)
[2]
  Potency: 3.6 µM (active)
[3]
  Potency: 2.27 µM (active)

## Cc1noc(-c2ccc(-c3ccc(CC(=O)O)cc3)cc2)c1NC(=O)O[C@H](C)c1ccccc1
[1]
  max response: -14%
[2]
  max response: -1.06%
[3]
  max response: 0.957%

## CC(C)(C(=O)NCC(F)(F)C(F)(F)F)C(=O)NC1C(=O)Nc2ccccc2-c2ccccc21 (configuration not stated)
[1]
  Potency: 5.8 µM (active)
[2]
  Potency: 16.4 µM (active)
[3]
  Potency: 18.4 µM (active)

## CNCc1ccc(-c2cc(-c3nc(-c4ccc(S(=O)(=O)C(C)C)cc4)cnc3N)on2)cc1
[1]
  Potency: 1.16 µM (active)
[2]
  max response: -11.6%
[3]
  Potency: 1.3 µM (active)

## CCC(Nc1ncnc2nc[nH]c12)c1nc2cccc(F)c2c(=O)n1-c1ccccc1 (configuration not stated)
[1]
  max response: -7.81%
[2]
  max response: -6.65%
[3]
  outcome: inactive

## COc1cc2nc(N3CCCC3)nc(NCCCCCN3CCCC3)c2cc1OC
[1]
  Potency: 4.61 µM (active)
[2]
  Potency: 18.4 µM (active)
[3]
  Potency: 16.4 µM (active)

## COc1ccc2nc(S(=O)(=O)Cc3ncc(C)c(OC)c3C)[nH]c2c1
[1]
  Potency: 16.4 µM (active)
[2]
  max response: -8.8%
[3]
  max response: -6.6%

## C=C1C(=O)OC2C1CCC(=C)C1CC(OC(C)=O)C(=C)C12 (configuration not stated)
[1]
  Potency: 11.6 µM (active)
[2]
  max response: -12%
[3]
  max response: 1.53%

## CCOc1cc(C(=O)N2CCC(N3CCN(C)CC3)CC2)ccc1Nc1ncc2c(n1)N(C1CCCC1)c1ccccc1C(=O)N2C
[1]
  Potency: 11.6 µM (active)
[2]
  max response: -1.5%
[3]
  Potency: 23.1 µM (active)

## CC(=O)c1cc(C(=O)N[C@@H](C)Cn2ccc(-c3ccc(C#N)c(Cl)c3)n2)[nH]n1
[1]
  Potency: 23.1 µM (active)
[2]
  max response: -24.9%
[3]
  max response: -26.1%

## CC(=O)C12OC(C)(C)OC1CC1C3CCC4=CC(=O)C=CC4(C)C3(F)C(O)CC12C (configuration not stated)
[1]
  max response: -19.2%
[2]
  max response: -3.19%
[3]
  outcome: inactive

## CC(O)/C=C/C1(O)C2(C)COC1(C)CC(O)C2 (configuration not stated)
[1]
  max response: -7.99%
[2]
  max response: -4.33%
[3]
  max response: -4.44%

## NC(=O)[C@H]1CCS[C@@H]2C[C@]3(CCCN3C(=O)Cc3ccc(NC(=O)COc4ccc(Cl)cc4Cl)cc3)C(=O)N12
[1]
  Potency: 7.41 µM (active)
[2]
  Potency: 18.6 µM (active)
  max response: -24.7%
[4]
  Potency: 11.7 µM (active)

## CC(C)(C)Nc1nc(Nc2ccc(C(N)=O)cc2)cc(N)c1C#N
[1]
  Potency: 1.64 µM (active)
[2]
  max response: -5.65%
[3]
  Potency: 5.8 µM (active)

## CO[C@H]1/C=C\O[C@@]2(C)Oc3c(C)c(O)c4c(O)c(c5c(nc6cc(C)ccn65)c4c3C2=O)NC(=O)/C(C)=C\C=C/[C@H](C)[C@H](O)[C@@H](C)[C@@H](O)[C@@H](C)[C@H](OC(C)=O)[C@@H]1C
[1]
  max response: -17.1%
[2]
  max response: -2.81%
[3]
  max response: 9.37%

## FC(F)(F)c1cc(-c2ncn(/C=C\c3nnco3)n2)cc(C(F)(F)F)c1
[1]
  Potency: 3.26 µM (active)
[2]
  max response: -20%
[3]
  max response: -19.3%

## COc1ccc(C2=N[C@@H](c3ccc(Cl)cc3)[C@@H](c3ccc(Cl)cc3)N2C(=O)N2CCNC(=O)C2)c(OC(C)C)c1
[1]
  max response: -29%
[2]
  max response: -13.8%
[3]
  max response: 6.36%

## CC1=C(C(=O)OCc2ccccc2)C(c2ccc(-c3ccccc3)cc2)NC(=O)N1CCCCCC(=O)O (configuration not stated)
[1]
  max response: -21.5%
[2]
  max response: -18.2%
[3]
  outcome: inactive

## COc1nc2sc(C(=O)NC3CC3)c(N)c2c(C)c1Cl
[1]
  max response: -8.8%
[2]
  max response: -34.1%
[3]
  outcome: inactive

## CN(CCc1ccc(Nc2ncc(-c3cccnc3)s2)cc1)Cc1ccccc1
[1]
  Potency: 7.31 µM (active)
[2]
  max response: -1.85%
[3]
  max response: -12.1%

## Cc1cc(C(=O)N2Cc3cnn(C)c3Nc3ccccc32)ccc1CNC(=O)N1CCC[C@H]1C(=S)N1CCCN(C)CC1
[1]
  max response: -0.106%
[2]
  max response: -21.4%
[3]
  max response: 2.82%

## CC(=O)O[C@@](C)(C(=O)/C=C/C(C)(C)O)[C@H]1[C@H](O)C[C@@]2(C)[C@@H]3CC=C4[C@@H](C=C(O)C(=O)C4(C)C)[C@]3(C)C(=O)C[C@]12C
[1]
  Potency: 5.63 µM (active)
[2]
  Potency: 1.42 µM (active)
[3]
  Potency: 1 µM (active)

## C=C1C(=O)OC2/C=C(\CO)CC/C=C(\C=O)CC(OC(=O)CC(C)C)C12 (configuration not stated)
[1]
  Potency: 12.8 µM (active)
[2]
  max response: -10.5%
[3]
  max response: -5.58%

## CCCC(=O)NCCc1csc(-c2ccc(Cl)cc2)n1
[1]
  Potency: 16.4 µM (active)
[2]
  max response: -70.2%
[3]
  max response: -24.2%

## C=C1C(=O)O[C@H]2C1[C@H](OC(=O)/C(=C/CO)COC(=O)/C(C)=C/CO)CC(=C)[C@@H]1CC(=O)[C@@H](C)[C@@H]12 (some centres not stated)
[1]
  Potency: 11.2 µM (active)
[2]
  max response: -52.7%
[3]
  max response: -3.1%

## CC1=C(C(=O)O)/C(=C/CO[C@@H]2O[C@H](COC(=O)/C=C/c3ccc(O)cc3)[C@@H](O)[C@H](O)[C@H]2O)C(O)C1 (some centres not stated)
[1]
  max response: 1.96%
[2]
  max response: -4.87%
[3]
  max response: 2.44%

## O=C(O)c1cc2cccc([N+](=O)[O-])c2[nH]1
[1]
  max response: 2.87%
[2]
  max response: -11.1%
[3]
  max response: 5.58%

## CC(=O)N1CCN(C(=O)Cc2ccc(Nc3ncc(F)c(Nc4ccc(C(=O)Nc5ccccc5Cl)cc4)n3)cc2)CC1
[1]
  Potency: 6.51 µM (active)
[2]
  Potency: 4.11 µM (active)
[3]
  Potency: 5.17 µM (active)

## COc1ccc(C(=O)Nc2ncc(-c3ccc(C(=O)O)cc3)s2)cc1
[1]
  Potency: 7.31 µM (active)
[2]
  Potency: 5.8 µM (active)
[3]
  Potency: 2.91 µM (active)

## COc1ccc(-c2c(-c3cc(C(=O)O)ccn3)ncn2C)cc1
[1]
  max response: -1.7%
[2]
  max response: -1.2%
[3]
  max response: 4.75%
